# Inconclusive results are not listed. The source made the active and inactive calls. How the source made its calls: active means hit-call score of the fitted dose curve at least 0.9, where 1 is the maximum; inconclusive means response in the unintended direction; inactive means score below 0.9.
# Assays:
# [1] = target: mouse Cholecystokinin, CCK1 Receptor (CCKA), Cckar (gene 12425) (UniProt O08786); assay: NVS_GPCR_mCCKAPeripheral: NovaScreen (NVS) G Protein-Coupled Receptor Assay for mouse Cholecystokinin, CCK1 Receptor (CCKA) (AID 2283285)
# Sequence of mouse Cholecystokinin, CCK1 Receptor (CCKA), Cckar (gene 12425) (O08786 whole entry, looked up): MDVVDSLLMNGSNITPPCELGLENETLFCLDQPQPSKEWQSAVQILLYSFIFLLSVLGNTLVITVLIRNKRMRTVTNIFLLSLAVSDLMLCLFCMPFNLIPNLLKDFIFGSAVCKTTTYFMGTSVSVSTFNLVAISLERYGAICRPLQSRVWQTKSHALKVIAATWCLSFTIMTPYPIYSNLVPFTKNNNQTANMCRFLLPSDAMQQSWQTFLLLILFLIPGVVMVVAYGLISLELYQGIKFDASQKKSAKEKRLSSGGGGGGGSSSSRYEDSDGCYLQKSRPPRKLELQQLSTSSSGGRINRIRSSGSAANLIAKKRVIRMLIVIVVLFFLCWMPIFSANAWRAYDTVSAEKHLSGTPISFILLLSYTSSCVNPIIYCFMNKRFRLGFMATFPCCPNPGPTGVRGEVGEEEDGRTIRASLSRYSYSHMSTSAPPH
# Method in brief: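 Radioligand competitive displacement on mouse pancreatic membranes, 2 h incubation; filter-based scintillation counting, loss of signal versus DMSO. Single-concentration screen at 25 uM in duplicate, actives retested in concentration-response up to 50 uM.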
# [2] = target: rat Adrenergic Receptor, Beta (Adrb), Non-selective Binding, Adrb1 (gene 24925) (UniProt P18090); assay: NVS_GPCR_rAdrb_NonSelective: NovaScreen (NVS) G Protein-Coupled Receptor Assay for rat Adrenergic Receptor, Beta (Adrb), Non-selective Binding (AID 2283298)
# Sequence of rat Adrenergic Receptor, Beta (Adrb), Non-selective Binding, Adrb1 (gene 24925) (P18090 whole entry, looked up): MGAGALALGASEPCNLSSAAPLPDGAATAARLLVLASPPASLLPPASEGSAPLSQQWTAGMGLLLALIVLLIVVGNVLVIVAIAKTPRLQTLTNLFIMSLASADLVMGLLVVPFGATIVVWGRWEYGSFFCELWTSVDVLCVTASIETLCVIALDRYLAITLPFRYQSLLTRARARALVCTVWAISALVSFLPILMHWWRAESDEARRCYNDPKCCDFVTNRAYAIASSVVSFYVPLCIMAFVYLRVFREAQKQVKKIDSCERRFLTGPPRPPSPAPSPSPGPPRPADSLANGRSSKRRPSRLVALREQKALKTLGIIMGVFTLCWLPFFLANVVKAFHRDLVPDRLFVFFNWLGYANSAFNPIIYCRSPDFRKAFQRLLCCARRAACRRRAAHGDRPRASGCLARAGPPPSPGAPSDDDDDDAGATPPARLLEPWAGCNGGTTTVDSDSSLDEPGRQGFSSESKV
# Method in brief: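 Non-selective beta-adrenergic radioligand binding in rat cortical membranes, 1 h incubation, filter-based scintillation read-out. Primary screen 25 uM in duplicate; hits retested in concentration-response up to 50 uM, DMSO baseline.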
# [3] = system: rabbit Platelet Activating Factor Receptor (PAF), gene 100354046; assay: NVS_GPCR_rabPAF: NovaScreen (NVS) G Protein-Coupled Receptor Assay for rabbit Platelet Activating Factor Receptor (PAF) (AID 2283287)
# Method in brief: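 Rabbit platelet membrane preparation; radioligand displacement read by filter-based scintillation counting 1 h after dosing, loss of signal versus DMSO. Primary screen in duplicate at 25 uM, actives followed up in concentration series.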
# [4] = target: rat Adrenergic, Alpha 1, Non-selective Receptor (Adra1), Adra1a (gene 29412) (UniProt P43140); assay: NVS_GPCR_rAdra1_NonSelective: NovaScreen (NVS) G Protein-Coupled Receptor Assay for rat Adrenergic, Alpha 1, Non-selective Receptor (Adra1) (AID 2283289)
# Sequence of rat Adrenergic, Alpha 1, Non-selective Receptor (Adra1), Adra1a (gene 29412) (P43140 whole entry, looked up): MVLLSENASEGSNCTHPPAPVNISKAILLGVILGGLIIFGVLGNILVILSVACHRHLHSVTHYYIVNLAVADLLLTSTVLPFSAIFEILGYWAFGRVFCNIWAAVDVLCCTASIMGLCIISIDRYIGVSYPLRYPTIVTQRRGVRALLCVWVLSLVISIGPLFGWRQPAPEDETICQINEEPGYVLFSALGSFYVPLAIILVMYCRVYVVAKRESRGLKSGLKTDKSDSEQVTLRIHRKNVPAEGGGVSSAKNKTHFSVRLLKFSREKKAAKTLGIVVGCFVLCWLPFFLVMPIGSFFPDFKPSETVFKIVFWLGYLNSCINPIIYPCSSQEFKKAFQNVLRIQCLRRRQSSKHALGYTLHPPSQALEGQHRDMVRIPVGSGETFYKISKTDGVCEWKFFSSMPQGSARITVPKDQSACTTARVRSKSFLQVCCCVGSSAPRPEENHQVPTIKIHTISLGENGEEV
# Method in brief: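 Rat forebrain membranes; radioligand displacement read by filter-based scintillation counting 1 h after dosing. Primary screen in duplicate at 25 uM; hits (e.g. ≥30% inhibition) rerun as concentration–response to 50 uM max. Fitted versus DMSO.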
# [5] = target: mouse Cholecystokinin, CCK2 Receptor (CCKB), Cckbr (gene 12426) (UniProt P56481); assay: NVS_GPCR_mCKKBCentral: NovaScreen (NVS) G Protein-Coupled Receptor Assay for mouse Cholecystokinin, CCK2 Receptor (CCKB) (AID 2283293)
# Sequence of mouse Cholecystokinin, CCK2 Receptor (CCKB), Cckbr (gene 12426) (P56481 whole entry, looked up): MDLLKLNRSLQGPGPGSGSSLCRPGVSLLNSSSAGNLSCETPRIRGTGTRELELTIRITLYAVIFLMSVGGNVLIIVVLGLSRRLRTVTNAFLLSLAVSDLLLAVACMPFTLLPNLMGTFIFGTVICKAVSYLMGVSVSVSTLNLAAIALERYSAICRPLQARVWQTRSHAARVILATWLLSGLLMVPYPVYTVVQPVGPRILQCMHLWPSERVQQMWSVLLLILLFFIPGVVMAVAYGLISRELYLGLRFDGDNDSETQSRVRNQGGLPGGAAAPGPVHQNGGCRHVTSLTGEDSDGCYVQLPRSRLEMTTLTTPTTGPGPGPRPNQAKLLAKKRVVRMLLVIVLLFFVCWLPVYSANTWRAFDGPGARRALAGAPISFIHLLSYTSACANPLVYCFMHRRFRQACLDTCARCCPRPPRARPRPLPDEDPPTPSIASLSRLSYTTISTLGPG
# Method in brief: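 Radioligand displacement binding on mouse forebrain membranes, 2 h exposure, filter-based scintillation counting. Primary screen in duplicate at 25 uM; actives (e.g. ≥30% inhibition) retested in concentration-response up to 50 uM; loss of binding signal relative to DMSO.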
# [6] = target: rat Somatostatin Receptor (SST), Sstr1 (gene 25033) (UniProt P28646); assay: NVS_GPCR_rSST: NovaScreen (NVS) G Protein-Coupled Receptor Assay for rat Somatostatin Receptor (SST) (AID 2283314)
# Sequence of rat Somatostatin Receptor (SST), Sstr1 (gene 25033) (P28646 whole entry, looked up): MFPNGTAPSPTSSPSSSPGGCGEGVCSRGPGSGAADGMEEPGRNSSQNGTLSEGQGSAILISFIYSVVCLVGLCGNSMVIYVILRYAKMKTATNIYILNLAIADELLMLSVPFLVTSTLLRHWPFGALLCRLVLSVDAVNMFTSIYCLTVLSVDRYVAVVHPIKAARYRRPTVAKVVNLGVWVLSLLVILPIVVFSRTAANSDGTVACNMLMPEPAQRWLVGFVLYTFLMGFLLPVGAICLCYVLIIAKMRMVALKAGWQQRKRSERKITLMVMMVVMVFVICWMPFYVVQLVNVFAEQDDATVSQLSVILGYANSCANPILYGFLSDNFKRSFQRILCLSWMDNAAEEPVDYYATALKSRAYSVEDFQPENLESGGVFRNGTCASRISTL
# Method in brief: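 Rat forebrain membranes; radioligand displacement read by filter-based scintillation counting 1 h after dosing. Primary screen in duplicate at 25 uM. Actives (e.g., 30% inhibition) were rerun as concentration-response to 50 uM max and fitted against DMSO.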
# [7] = target: rat Serotonin, 5-Hydroxytryptamine Receptor (5HT), Non-Selective Binding, Htr1a (gene 24473) (UniProt P19327); assay: NVS_GPCR_r5HT_NonSelective: NovaScreen (NVS) G Protein-Coupled Receptor Assay for rat Serotonin, 5-Hydroxytryptamine Receptor (5HT), Non-Selective Binding (AID 2283295)
# Sequence of rat Serotonin, 5-Hydroxytryptamine Receptor (5HT), Non-Selective Binding, Htr1a (gene 24473) (P19327 whole entry, looked up): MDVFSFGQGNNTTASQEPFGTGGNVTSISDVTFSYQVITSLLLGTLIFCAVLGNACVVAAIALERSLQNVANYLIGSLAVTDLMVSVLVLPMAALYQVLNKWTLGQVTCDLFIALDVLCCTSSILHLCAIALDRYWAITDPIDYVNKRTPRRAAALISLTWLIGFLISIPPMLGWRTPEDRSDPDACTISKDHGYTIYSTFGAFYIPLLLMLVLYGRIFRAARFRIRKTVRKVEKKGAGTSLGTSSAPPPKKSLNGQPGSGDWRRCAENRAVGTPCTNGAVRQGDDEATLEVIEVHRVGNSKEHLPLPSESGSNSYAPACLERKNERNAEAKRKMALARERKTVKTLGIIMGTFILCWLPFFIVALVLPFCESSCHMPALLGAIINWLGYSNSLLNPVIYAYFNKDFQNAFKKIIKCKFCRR
# Method in brief: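 Radioligand displacement on rat cortical membranes, 1 h incubation, filter-based scintillation counting. Primary duplicates at 25 uM, actives retested in concentration series; loss of signal fitted against DMSO as baseline.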
# [8] = target: rat Adrenergic, Alpha 1A Receptor (Adra1A), Adra1a (gene 29412) (UniProt P43140); assay: NVS_GPCR_rAdra1A: NovaScreen (NVS) G Protein-Coupled Receptor Assay for rat Adrenergic, Alpha 1A Receptor (Adra1A) (AID 2283296)
# Sequence of rat Adrenergic, Alpha 1A Receptor (Adra1A), Adra1a (gene 29412) (P43140 whole entry, looked up): as the sequence (P43140 whole entry, looked up) above
# Method in brief: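 Rat cortical membranes pretreated with chlorethyl clonidine; competitive radioligand displacement, 1 h. Filter-based scintillation counting. Primary screen in duplicate at 25 uM, actives followed in concentration series.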
# [9] = target: rat Neurokinin-1 Receptor (NK1), Tacr1 (gene 24807) (UniProt P14600); assay: NVS_GPCR_rNK1: NovaScreen (NVS) G Protein-Coupled Receptor Assay for rat Neurokinin-1 Receptor (NK1) (AID 2283309)
# Sequence of rat Neurokinin-1 Receptor (NK1), Tacr1 (gene 24807) (P14600 whole entry, looked up): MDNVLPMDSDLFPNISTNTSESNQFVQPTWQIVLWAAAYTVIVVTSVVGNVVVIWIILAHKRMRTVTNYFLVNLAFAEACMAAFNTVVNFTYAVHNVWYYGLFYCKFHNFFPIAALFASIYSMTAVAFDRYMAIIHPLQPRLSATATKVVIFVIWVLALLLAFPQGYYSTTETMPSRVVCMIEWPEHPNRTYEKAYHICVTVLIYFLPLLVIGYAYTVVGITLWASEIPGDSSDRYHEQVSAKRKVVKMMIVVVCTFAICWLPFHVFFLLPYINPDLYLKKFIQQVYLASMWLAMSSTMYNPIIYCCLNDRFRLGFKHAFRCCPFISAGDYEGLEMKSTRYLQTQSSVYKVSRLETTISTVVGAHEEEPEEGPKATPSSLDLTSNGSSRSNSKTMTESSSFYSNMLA
# Method in brief: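 Rat submaxillary gland membranes; radioligand displacement read by filter-based scintillation counting after 1 h. Primary screen in duplicate at 25 uM; actives retested in concentration series; loss of binding fitted versus DMSO.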
# [10] = target: rat Opioid Receptor, Non-selective Sodium (Na+) Binding, Oprm1 (gene 25601) (UniProt P33535); assay: NVS_GPCR_rOpiate_NonSelectiveNa: NovaScreen (NVS) G Protein-Coupled Receptor Assay for rat Opioid Receptor, Non-selective Sodium (Na+) Binding (AID 2283311)
# Sequence of rat Opioid Receptor, Non-selective Sodium (Na+) Binding, Oprm1 (gene 25601) (P33535 whole entry, looked up): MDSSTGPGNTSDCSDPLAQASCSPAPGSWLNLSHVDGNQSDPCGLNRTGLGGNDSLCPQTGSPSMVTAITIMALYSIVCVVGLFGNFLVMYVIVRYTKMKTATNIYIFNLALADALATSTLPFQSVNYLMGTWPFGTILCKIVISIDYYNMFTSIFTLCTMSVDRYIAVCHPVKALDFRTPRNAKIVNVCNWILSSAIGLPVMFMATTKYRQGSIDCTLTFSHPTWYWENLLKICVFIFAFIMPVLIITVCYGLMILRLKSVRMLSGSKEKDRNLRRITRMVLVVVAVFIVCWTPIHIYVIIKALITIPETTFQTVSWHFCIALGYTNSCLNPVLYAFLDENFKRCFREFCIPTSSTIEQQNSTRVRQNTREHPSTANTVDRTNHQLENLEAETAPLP
# Method in brief: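 Rat forebrain membranes, radioligand displacement with filter scintillation counting, 1.5 h incubation. Screened in duplicate at 25 µM; hits then run in concentration-response up to 50 µM; loss of binding fitted versus DMSO.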
# [11] = target: rat Neonicotinoid receptor (NNR), Chrna7 (gene 25302) (UniProt Q05941); assay: NVS_LGIC_rNNR_BungSens: NovaScreen (NVS) Ligand-Gated Ion Channel Assay for rat Neonicotinoid receptor (NNR) (AID 2283315)
# Sequence of rat Neonicotinoid receptor (NNR), Chrna7 (gene 25302) (Q05941 whole entry, looked up): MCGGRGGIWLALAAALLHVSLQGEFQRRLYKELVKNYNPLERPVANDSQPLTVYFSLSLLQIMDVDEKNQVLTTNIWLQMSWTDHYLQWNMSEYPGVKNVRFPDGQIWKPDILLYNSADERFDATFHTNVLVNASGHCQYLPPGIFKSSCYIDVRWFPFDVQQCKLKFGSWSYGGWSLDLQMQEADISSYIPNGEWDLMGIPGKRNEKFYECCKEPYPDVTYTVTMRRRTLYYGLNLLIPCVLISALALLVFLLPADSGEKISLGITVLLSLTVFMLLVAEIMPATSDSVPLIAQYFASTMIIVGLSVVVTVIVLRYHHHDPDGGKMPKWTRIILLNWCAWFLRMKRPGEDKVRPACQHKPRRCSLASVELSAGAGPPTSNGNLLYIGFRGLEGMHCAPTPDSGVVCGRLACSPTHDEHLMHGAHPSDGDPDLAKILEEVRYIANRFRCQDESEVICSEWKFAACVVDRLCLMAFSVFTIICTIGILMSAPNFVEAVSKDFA
# Method in brief: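 Radioligand displacement binding on rat cortical membranes, 2.5 h incubation, filtration and scintillation counting. Loss of specific binding fitted relative to DMSO.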
structure (smiles),measurement,setting,value
O=C(CCCN1CCC(O)(c2ccc(Cl)cc2)CC1)c1ccc(F)cc1,AC50,[1],37.3 µM (active)
same,AC50,[2],18.2 µM (active)
CCCCc1oc2ccccc2c1C(=O)c1cc(I)c(OCCN(CC)CC)c(I)c1,AC50,[1],21.6 µM (active)
same,AC50,[3],22.5 µM (active)
same,AC50,[4],24.5 µM (active)
CN(Cc1cnc2nc(N)nc(N)c2n1)c1ccc(C(=O)N[C@@H](CCC(=O)O)C(=O)O)cc1,outcome,[5],inactive
same,AC50,[6],3.06 µM (active)
N=C(N)c1ccc(OCCCCCOc2ccc(C(=N)N)cc2)cc1,AC50,[7],14 µM (active)
same,AC50,[8],1.32 µM (active)
same,outcome,[9],inactive
same,AC50,[10],18.4 µM (active)
CN(C)CCOC(c1ccccc1)c1ccccc1,AC50,[7],7.06 µM (active)
same,outcome,[10],inactive
CC1CNCC(C)O1 (stereo not given),AC50,[11],25 µM (active)
NC(=NCCCCCCN=C(N)/N=C(\N)Nc1ccc(Cl)cc1)/N=C(\N)Nc1ccc(Cl)cc1,AC50,[11],38.3 µM (active)
